Reference: PubChem BioAssay (NCI)
Compounds without any hit were thinned out: in the full panel of roughly 83,000, 20% have a hit.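 Method: cells in 96-well plates; compound added at one concentration; 48 h incubation; percent growth measured; values under 10 scored active.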 Activity calls are given as the source filed them.

Assays:
Test in all cases: NCI-60 one-dose screen, 48 h (100 = growth as untreated, 0 = no growth, -100 = all killed)
Conditions in all cases: 10 µM unless noted
NCI-H226 lung = test system: NCI-H226 lung
NCI-H322M lung = test system: NCI-H322M lung
HOP-62 NSCLC = test system: HOP-62 NSCLC
NCI-H460 lung = test system: NCI-H460 lung
HOP-92 NSCLC = test system: HOP-92 NSCLC
NCI-H522 lung = test system: NCI-H522 lung
A549/ATCC NSCLC = test system: A549/ATCC NSCLC
COLO 205 colon = test system: COLO 205 colon
786-0 renal = test system: 786-0 renal

Measured: growth

CNC(=O)c1cc(Oc2ccc3nc(NC(=O)Nc4ccc(N5CCC(N(C)C)CC5)cc4)sc3c2)ccn1
inactive: NCI-H226 lung 94.9% | NCI-H322M lung 88.9% | HOP-62 NSCLC 93.5% | NCI-H460 lung 81.6% | HOP-92 NSCLC 74.7% | NCI-H522 lung 117% | A549/ATCC NSCLC 79.8% | COLO 205 colon 80%

NS(=O)(=O)c1ccc(-n2ncc3c(=O)[nH]c(CN4CCN(c5cc6c(cc5F)c(=O)c(C(=O)O)cn6C5CC5)CC4)nc32)cc1
inactive: NCI-H226 lung 100% | NCI-H322M lung 102% | HOP-62 NSCLC 113% | NCI-H460 lung 101% | HOP-92 NSCLC 88.4% | NCI-H522 lung 91.8% | A549/ATCC NSCLC 104% | 786-0 renal 96.1% | COLO 205 colon 114%

COc1cc(NCCCCN=C(N)N)c2ncccc2c1
active: NCI-H522 lung -9.41%
inactive: NCI-H226 lung 98.9% | NCI-H322M lung 73.5% | HOP-62 NSCLC 80.9% | NCI-H460 lung 104% | HOP-92 NSCLC 68.8% | A549/ATCC NSCLC 86.8% | 786-0 renal 91.6% | COLO 205 colon 82.6%

CSc1nc(NCCCNc2ccnc3cc(Cl)ccc23)cc(-c2ccccc2)n1
inactive: NCI-H226 lung 84.4% | NCI-H322M lung 85.5% | HOP-62 NSCLC 81.3% | NCI-H460 lung 70% | HOP-92 NSCLC 33.5% | NCI-H522 lung 73.5% | A549/ATCC NSCLC 74.3% | 786-0 renal 72.9%
active: COLO 205 colon -76%

CCCCNc1ccc2c3c1cccc3c(=O)n1c3ccccc3nc21
inactive: NCI-H226 lung 73.7% | NCI-H322M lung 93.5% | HOP-62 NSCLC 81.9% | NCI-H460 lung 48.3% | HOP-92 NSCLC 61.2% | NCI-H522 lung 71.9% | 786-0 renal 102% | COLO 205 colon 85.4%

CC1(C)OCC2OC3(C(=O)O)OC(C)(C)OC3C2O1 (stereo not drawn)
inactive: NCI-H226 lung 106% | NCI-H322M lung 93% | HOP-62 NSCLC 101% | NCI-H460 lung 110% | HOP-92 NSCLC 116% | NCI-H522 lung 84.6% | A549/ATCC NSCLC 98.1% | 786-0 renal 103% | COLO 205 colon 106%

COc1ccc(-c2cc(NC(=O)Nc3ccc(O)cc3)no2)cc1
inactive: NCI-H226 lung 84.2% | NCI-H322M lung 66.8% | HOP-62 NSCLC 88.5% | NCI-H460 lung 86.2% | HOP-92 NSCLC 94% | NCI-H522 lung 44.8% | A549/ATCC NSCLC 67.6% | 786-0 renal 77.3% | COLO 205 colon 105%

CCN(CC)Cc1cc(Nc2c3ccc(Cl)cc3nc3c(C)cccc23)ccc1O
active: NCI-H226 lung -28.1% | NCI-H322M lung -25.6% | HOP-62 NSCLC -74.6% | NCI-H460 lung -78.1% | HOP-92 NSCLC -62.7% | NCI-H522 lung -77.2% | A549/ATCC NSCLC -15.5% | 786-0 renal -91.6% | COLO 205 colon -92.4%

COc1ccc(C2Nc3ccccc3-n3cccc32)cc1 (stereo not drawn)
inactive: NCI-H226 lung 96.7% | NCI-H322M lung 97% | HOP-62 NSCLC 104% | NCI-H460 lung 102% | HOP-92 NSCLC 74.2% | NCI-H522 lung 95.7% | A549/ATCC NSCLC 104% | 786-0 renal 111% | COLO 205 colon 126%

COc1cc(-c2c3c(nc4c2c(C)nn4-c2ccccc2)-c2ccccc2C(=O)C3=O)cc(OC)c1OC
inactive: NCI-H226 lung 99.7% | HOP-62 NSCLC 107% | NCI-H460 lung 77.4% | HOP-92 NSCLC 83.7% | NCI-H522 lung 84.4% | A549/ATCC NSCLC 80.6% | 786-0 renal 97.8% | COLO 205 colon 69.7%

C=CCSc1nnc(-c2ccc(C(C)(C)C)cc2)n1-c1cccc(C(F)(F)F)c1
inactive: NCI-H226 lung 44.7% | NCI-H322M lung 77.7% | HOP-62 NSCLC 67.3% | NCI-H460 lung 29.3% | HOP-92 NSCLC 28.9% | NCI-H522 lung 37.3% | A549/ATCC NSCLC 21.2% | 786-0 renal 30.4% | COLO 205 colon 41.1%

COc1ccc(-c2c(C)noc2-c2ccc(O)cc2O)cc1
inactive: NCI-H226 lung 101% | NCI-H322M lung 94% | HOP-62 NSCLC 118% | NCI-H460 lung 54.3% | HOP-92 NSCLC 104% | NCI-H522 lung 69.5% | A549/ATCC NSCLC 75.3% | 786-0 renal 97.9% | COLO 205 colon 121%

CC[C@]12C=CCN3CC[C@@]4(c5ccc(OC)cc5N(C)[C@H]4[C@@](O)(C(=O)OC)[C@@H]1OC(=O)CCC(=O)N[C@@H](Cc1c[nH]c4ccccc14)C(=O)OC)[C@@H]32
inactive: NCI-H226 lung 104% | NCI-H322M lung 98.5% | HOP-62 NSCLC 90.1% | NCI-H460 lung 96.6% | HOP-92 NSCLC 66.8% | NCI-H522 lung 78.6% | A549/ATCC NSCLC 86.8% | 786-0 renal 91.5% | COLO 205 colon 98.8%

C[C@@H]1CCC2=C(CCC[C@]2(C)C(=O)O)[C@@]1(C)CCc1ccoc1
inactive: NCI-H226 lung 85.7% | NCI-H322M lung 93.4% | HOP-62 NSCLC 96.5% | NCI-H460 lung 96.9% | HOP-92 NSCLC 85.1% | NCI-H522 lung 77% | A549/ATCC NSCLC 75.8% | 786-0 renal 112% | COLO 205 colon 112%

CCC(c1ccc(O)cc1)C(CC)c1ccc(O)c(F)c1 (stereo not drawn)
inactive: NCI-H226 lung 91.6% | NCI-H322M lung 91.1% | HOP-62 NSCLC 94.5% | NCI-H460 lung 98.9% | HOP-92 NSCLC 59.5% | NCI-H522 lung 77.9% | 786-0 renal 75.4% | COLO 205 colon 114%

Cc1ccc2c(NCCCN(C)C)c3c(C)nn(C)c3nc2c1
active: NCI-H460 lung 8.82%
inactive: NCI-H226 lung 41.7% | NCI-H322M lung 34.5% | HOP-62 NSCLC 41.1% | HOP-92 NSCLC 30% | NCI-H522 lung 28.3% | 786-0 renal 37.1% | COLO 205 colon 13.4%

C=CC[N+]1(CCO)CCN=C1CCCCCCCCCCCCC (stereo not drawn)
active: NCI-H226 lung 3.45% | HOP-62 NSCLC -90.5% | NCI-H460 lung -85.8% | HOP-92 NSCLC -18.3% | NCI-H522 lung -82.6% | A549/ATCC NSCLC 0.535% | 786-0 renal -97.1% | COLO 205 colon -91.4%

O=C(CCCCN1CCOCC1)Nc1ccc(Cn2nnc3c2C(=O)c2nnn(Cc4ccc(NC(=O)CCCCN5CCOCC5)cc4)c2C3=O)cc1
active: NCI-H226 lung -52.2% | NCI-H322M lung -89.3% | HOP-62 NSCLC -59.1% | NCI-H460 lung -39.8% | HOP-92 NSCLC -40.3% | NCI-H522 lung -68.3% | A549/ATCC NSCLC -68.3% | 786-0 renal -50.5% | COLO 205 colon -78.8%

O=C1/C(=C\c2cn(C(=O)c3ccc(Cl)cc3)c3ccccc23)c2ccccc2N1c1c(Cl)cccc1Cl
inactive: NCI-H226 lung 94.9% | NCI-H322M lung 112% | HOP-62 NSCLC 94.2% | NCI-H460 lung 111% | HOP-92 NSCLC 79.9% | NCI-H522 lung 90.9% | A549/ATCC NSCLC 110% | 786-0 renal 90.7% | COLO 205 colon 123%

O=C(/C=C\c1ccc2ccccc2n1)c1cc(Cl)ccc1O
inactive: NCI-H226 lung 58.7% | NCI-H322M lung 86.1% | HOP-62 NSCLC 97.8% | NCI-H460 lung 78.9% | HOP-92 NSCLC 52.3% | A549/ATCC NSCLC 104% | 786-0 renal 75.4% | COLO 205 colon 115%

COc1ccc(/C=C2\CN(C(=O)CCN3CCC(=NO)CC3)C/C(=C\c3ccc(OC)cc3)C2=O)cc1
inactive: NCI-H226 lung 70% | HOP-62 NSCLC 44.8% | HOP-92 NSCLC 89% | A549/ATCC NSCLC 36.5%
active: NCI-H460 lung -34.5% | 786-0 renal -10.3% | COLO 205 colon -23.7%

COc1ccc2nc3cc(Cl)ccc3c(N3CCN(c4nccc(NCc5ccccc5)n4)CC3)c2c1
inactive: NCI-H226 lung 96.4% | NCI-H322M lung 89.4% | HOP-62 NSCLC 35.9% | NCI-H460 lung 89.9% | HOP-92 NSCLC 69.1% | A549/ATCC NSCLC 78.3% | 786-0 renal 79% | COLO 205 colon 82.1%

NS(=O)(=O)c1ccc(Nc2nc3n[nH]c(Nc4ccccc4)c3c(=O)[nH]2)cc1
inactive: NCI-H226 lung 92.5% | NCI-H322M lung 101% | HOP-62 NSCLC 90.8% | NCI-H460 lung 103% | HOP-92 NSCLC 102% | NCI-H522 lung 90.4% | A549/ATCC NSCLC 103% | 786-0 renal 101% | COLO 205 colon 96.6%

CC1=C(NCCN2CCCC2)C(=O)c2c(OCc3ccc(F)c(Cl)c3)cccc2C1=O
inactive: NCI-H226 lung 90.4% | NCI-H322M lung 64.3% | HOP-62 NSCLC 68.8% | NCI-H460 lung 57.7% | HOP-92 NSCLC 57.1% | NCI-H522 lung 76% | A549/ATCC NSCLC 78.3% | 786-0 renal 63.6% | COLO 205 colon 69.5%

C=C1CCC2C3(C)COC(c4cccc(Cl)c4)OC3CCC2(C)C1/C=C/C1=CCOC1=O (stereo not drawn)
inactive: NCI-H226 lung 61% | NCI-H322M lung 90.2% | HOP-62 NSCLC 76.7% | NCI-H460 lung 36.2% | HOP-92 NSCLC 98.2% | NCI-H522 lung 57.8% | A549/ATCC NSCLC 58.4% | 786-0 renal 65.9% | COLO 205 colon 106%

CC(=O)C1=C(O)C=C2Oc3c(C(=O)/C=C/c4cc(C(F)(F)F)cc(C(F)(F)F)c4)c(O)c(C)c(O)c3[C@]2(C)C1=O
active: NCI-H226 lung -56.5% | NCI-H322M lung -44.8% | HOP-62 NSCLC -52.6% | NCI-H460 lung -32.6% | HOP-92 NSCLC -41.2% | NCI-H522 lung -36% | A549/ATCC NSCLC -46.7% | 786-0 renal -46.3% | COLO 205 colon -66.6%

Nc1nc2c(c3ncccc13)C(c1ccc(Cl)c(Cl)c1)Cc1ncccc1-2 (stereo not drawn)
active: NCI-H522 lung -6.27% | COLO 205 colon 1.52%
inactive: NCI-H226 lung 70.8% | NCI-H322M lung 40.9% | HOP-62 NSCLC 28% | NCI-H460 lung 12.5% | HOP-92 NSCLC 59% | A549/ATCC NSCLC 22.7% | 786-0 renal 29.9%

C/C=C/C(N)=O
inactive: NCI-H226 lung 93.4% | HOP-62 NSCLC 109% | NCI-H460 lung 102% | HOP-92 NSCLC 91.1% | NCI-H522 lung 104% | A549/ATCC NSCLC 106% | COLO 205 colon 107%

COc1ccc(/C(=C/c2ccc3ccccc3c2)c2nn[nH]n2)cc1OC
inactive: NCI-H226 lung 81.1% | NCI-H322M lung 40.1% | HOP-62 NSCLC 27.8% | NCI-H460 lung 14.1% | A549/ATCC NSCLC 25.4% | 786-0 renal 40.4%
active: HOP-92 NSCLC 5.89% | NCI-H522 lung -2.85% | COLO 205 colon -2.4%

CNCc1cccc2c1OCCOCCOCCN(C)S(=O)(=O)c1ccc(cc1)-c1cnc(N)c(n1)C(=O)N2
active: NCI-H522 lung 9.56% | 786-0 renal 9.16%
inactive: NCI-H226 lung 45.6% | NCI-H322M lung 25.5% | HOP-62 NSCLC 79.8% | NCI-H460 lung 10.5% | HOP-92 NSCLC 127% | A549/ATCC NSCLC 60.5% | COLO 205 colon 29.8%
